Only some compounds are listed: those with a hit (about 19% of all), similar ones and a draw of the others.
IL-1B inflam inh = blocks inflammasome-driven IL-1 beta release. THP-1 LPS/ATP IL-1B secretion, AlphaLISA, 16 h; hits give low values. activity change, % at 57.5 µM. 360,000 tested, 4.7% active. AID 743279; in the data active = activity change below about -50%; inconclusive = mostly about -30% to -49%
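THP-1 cells pretreated 1 hr with compounds (up to 57.5 uM final), then stimulated with LPS (250 ng/mL final) plus ATP (1.25 mM final); secreted IL-1B measured by AlphaLISA after 16 hr, decreased signal indicating inhibition.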
TDP1 cell noCPT = qHTS for Inhibitors of human tyrosyl-DNA phosphodiesterase 1 (TDP1): qHTS in cells in absence of CPT; DT40 Tdp1-/- hTDP1 cells, no CPT, ATP luminescence, 48 h; Potency, µM (highest dose often 46.2 µM), for the others: at the highest dose activity change, negative = growth inhibition, hits mostly inhibitors; 420,000 tested, 15% active; AID 686978, 2013; note: potency is the fitted concentration of half-maximal effect; nearly all actives have a fitted effect of over 55% in size
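Growth kinetics read by CellTiter-Glo luminescence after ≥48 hr at 37 °C. Cells: DT40 Tdp1-/- stably carrying human TDP1, 400 per well, compound exposure in the absence of CPT (DMSO vehicle).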
TDP1 cell CPT = growth inhibition of DT40 Tdp1-/-;hTDP1 cells with camptothecin (screen for TDP1 inhibitors) | 420,000 tested, 12% active | AID 686979 | chicken DT40 Tdp1-/-;hTDP1 cells + 20 nM CPT, ATP luminescence, 48 h | Potency, µM (titrated, usually from 46.2 µM), for the others: at the highest dose activity change, negative = growth inhibition, usual class: inhibitors; note: potency is the fitted concentration of half-maximal effect; nearly all actives have a fitted effect of over 55% in size
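Chicken DT40 Tdp1-/- cells complemented with human TDP1, 400 cells/well, exposed to compounds plus 20 nM camptothecin for at least 48 h at 37 C; viability read as ATP content by CellTiter-Glo luminescence.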
HT1080-NT tox = kills 2HG-producing HT-1080-NT fibrosarcoma cells; HT-1080-NT fibrosarcoma viability, CellTiter-Glo ATP luminescence, 48 h; Potency, µM (highest dose often 46.1 µM), inactives show at the highest dose activity, negative = less viability, actives largely listed as cytotoxic; AID 686970; 360,000 tested, 1.6% active;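 note: NT is the 2HG producing partner of a matched IDH1 knockdown line; potency is the fitted concentration of half-maximal effect; 0% = DMSO-treated cells and -100% = media-only wells without cells; nearly all actives have a fitted effect of over 55% in size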
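Compounds were tested in concentration-response format on HT-1080-NT cells for 48 hours at 37 degrees C. Cell viability came from CellTiter-Glo luminescence; curves were classified by r2, response magnitude and activity.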
HT1080 IDH1KD tx = kills HT-1080 cells with IDH1 knockdown; HT-1080 IDH1 knockdown viability, ATP luminescence, 48 h; Potency, µM (doses to about 46.1 µM), for inactives: top-dose activity, negative = toxicity, usual class: cytotoxic; 360,000 tested, 2% active; AID 686971;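 note: potency is the fitted concentration of half-maximal effect; 0% = DMSO wells and -100% = cell-free medium wells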
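In this qHTS, HT-1080 cells depleted of IDH1 are exposed for 48 h at 37 °C to compound titrations. Toxicity is scored from CellTiter-Glo luminescence, with DMSO as full viability and medium alone as none.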
Active calls of the source: *; ? = inconclusive; · = not tested or not shown. Unless noted, calls come from the whole dose curve; as a rule, active = well fitted curve in the direction sought with a large enough effect; inconclusive = small, poorly fitted or top-dose-only effect, or another doubt; inactive = no such curve, though single readings can be large; an effect the other way counts as inactive or inconclusive. Unless noted, % is set by controls: 0 for no effect and ±100 for the full control effect.

SMILES | IL-1B inflam inh | TDP1 cell noCPT | TDP1 cell CPT | HT1080-NT tox | HT1080 IDH1KD tx
COCCn1c(=N)c(C(=O)NC2CCCC2)cc2c(=O)n3cc(C)ccc3nc21 | · | 3% | 0% | · | ·
COc1cc(C(=O)N/N=C(\C)c2ccccn2)cc(OC)c1OC | 32 | 8.2µM* | 12µM* | ? | ?
CCC(=O)NNC(=O)c1cc(COc2cc(Cl)cc(Cl)c2)on1 | -9 | -22% | -18% | -3% | -2%
CC1=C(C)C(O)N(Cc2ccccc2)C1=O (stereo not drawn) | 8 | 2% | -4% | -3% | 16%
CCOC(=O)[C@]12CCC=C1N(Cc1ccccc1)C(=O)[C@H](CC(=O)NCc1cccc3ccccc13)C2 | -15 | ? | ? | -26% | -11%
Cc1ccc(NC(=O)/C=C\C(=O)NCC(=O)O)cc1C | 16 | -4% | -6% | 6% | 1%
CCCCCCCCCCCCCCCC[n+]1ccc(/C=C/c2c[nH]c3ccccc23)cc1 | · | 0.71µM* | 0.89µM* | · | ·
CCOc1ccc(CN(C)CC(=O)Nc2cccc(C)c2)cc1OC | 10 | 9.2µM* | 21µM* | -10% | -13%
COc1cc(NC(=O)c2c(F)c(F)c(F)c(F)c2F)c(OC)cc1Cl | -101* | ? | -28% | ? | -17%
Cc1ccc2c(c1)c1c(c(=O)n(-c3cccc(Cl)c3)c(=O)n1CC(=O)NCC1CCCO1)n2C (stereo not drawn) | · | -21% | -22% | · | ·
CCc1cc2c(cc3c(=O)n(CC(=O)N4CCC(C)CC4)nc(CC)n32)s1 | · | ? | 16µM* | · | ·
CC1=C(c2ccc(C(C)C)cc2)S(=O)(=O)NC1=NCc1ccccc1Br | · | 13µM* | ? | · | ·
COc1ccc(OCC(=O)Nc2ccc(N3CCN(C(=O)c4ccccc4C)CC3)cc2)cc1 | -22 | ? | 26µM* | -5% | 0%
Cc1ccc(S(=O)(=O)N2CCCCC2)cc1NC(=O)Cn1c(=O)cnc2ccccc21 | 27 | ? | -22% | 0% | 2%
CCc1nc2c(OCCC3CCCCC3)cccn2c1N(C)C(=O)c1cccs1 | -54* | 21µM* | 29µM* | ? | ?
O=S(=O)(O)c1cccc2c(N=Nc3ccc(O)c4ncccc34)cccc12 | 0 | 11% | ? | -6% | -10%
CCOc1ccc2nc(SC3CC(=O)N(c4ccc(OC)cc4)C3=O)sc2c1 (stereo not drawn) | -4 | 4.6µM* | 2.9µM* | ? | ?
C/C(=N\NC(=O)c1cccc2ccccc12)c1cccnc1 | 32 | 8% | -2% | -28% | ?
O=C(N/N=C/c1ccc(Cl)cc1)C1CC12CCC2 (stereo not drawn) | -2 | -26% | -10% | -1% | -5%
Cc1ccc(Nc2cc(C)nn2-c2nc(C)cc(=O)[nH]2)cc1 | -110* | 0.56µM* | 0.79µM* | ? | ?
CC12CCC(C(=O)N(c3nccs3)C1=O)C2(C)C (stereo not drawn) | 10 | -24% | 6% | 0% | 17%
Cc1cc(C)c2c(N)c(C(=O)Nc3cccc(C)c3C)sc2n1 | 18 | 16µM* | ? | -12% | ?
O=C(CCS(=O)(=O)c1ccccc1)N(CCCN1CCOCC1)c1nc2c(F)cccc2s1 | -107* | 2.9µM* | 2.3µM* | -6% | ?
CCN1CCN(CCCNC(=O)Cn2nc(C)n3c(cc4cc(C)ccc43)c2=O)CC1 | · | -23% | -12% | · | ·
CCOC(=O)C1CCCN(C(=S)Nc2ccc(C)cc2C)C1 (stereo not drawn) | -12 | 1% | -3% | 0% | 10%
